Results: PubChem BioAssay AID588683 (Broad Institute, 2011)
Results with a measured potency or affinity are listed apart. The source made the active and inactive calls. The rule behind the calls is not given here.

biological target: Kelch-like ECH-associated protein 1 (Homo sapiens) + Nuclear factor erythroid 2-related factor 2 (Homo sapiens) (UniProt Q14145+Q16236); assay: Keap1-Nrf2 protein-protein interaction inhibitors, dose response, biochemical, fluorescence polarization, cherry-picked samples (AID 588683); conditions: Keap1/Nrf2 peptide fluorescence polarization, plate reader; series mostly up to 26 µM; activity change, negative = inhibition: at the top concentration;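 note: Kelch domain of Keap1 binding a fluorescein-labelled 9mer Nrf2 peptide; more negative means stronger inhibition of peptide binding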
Sequence (Q14145 whole entry, looked up, the tested form may be a part): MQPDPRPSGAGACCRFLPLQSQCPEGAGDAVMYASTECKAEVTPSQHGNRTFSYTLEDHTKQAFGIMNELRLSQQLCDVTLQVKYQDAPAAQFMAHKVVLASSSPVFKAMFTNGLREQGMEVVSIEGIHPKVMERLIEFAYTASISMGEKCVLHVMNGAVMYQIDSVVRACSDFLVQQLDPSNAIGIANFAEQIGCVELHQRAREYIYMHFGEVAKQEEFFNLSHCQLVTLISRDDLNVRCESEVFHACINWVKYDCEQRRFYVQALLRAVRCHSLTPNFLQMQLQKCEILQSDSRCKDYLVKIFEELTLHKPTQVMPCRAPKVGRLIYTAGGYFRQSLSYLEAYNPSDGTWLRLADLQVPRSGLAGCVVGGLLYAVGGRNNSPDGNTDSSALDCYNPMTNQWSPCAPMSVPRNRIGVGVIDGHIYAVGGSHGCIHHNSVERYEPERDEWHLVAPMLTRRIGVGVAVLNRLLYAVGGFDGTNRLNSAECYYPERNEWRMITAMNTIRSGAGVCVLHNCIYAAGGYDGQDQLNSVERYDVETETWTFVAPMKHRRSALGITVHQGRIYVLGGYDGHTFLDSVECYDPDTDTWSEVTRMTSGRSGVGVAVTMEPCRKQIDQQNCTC
Sequence (Q16236 whole entry, looked up, the tested form may be a part): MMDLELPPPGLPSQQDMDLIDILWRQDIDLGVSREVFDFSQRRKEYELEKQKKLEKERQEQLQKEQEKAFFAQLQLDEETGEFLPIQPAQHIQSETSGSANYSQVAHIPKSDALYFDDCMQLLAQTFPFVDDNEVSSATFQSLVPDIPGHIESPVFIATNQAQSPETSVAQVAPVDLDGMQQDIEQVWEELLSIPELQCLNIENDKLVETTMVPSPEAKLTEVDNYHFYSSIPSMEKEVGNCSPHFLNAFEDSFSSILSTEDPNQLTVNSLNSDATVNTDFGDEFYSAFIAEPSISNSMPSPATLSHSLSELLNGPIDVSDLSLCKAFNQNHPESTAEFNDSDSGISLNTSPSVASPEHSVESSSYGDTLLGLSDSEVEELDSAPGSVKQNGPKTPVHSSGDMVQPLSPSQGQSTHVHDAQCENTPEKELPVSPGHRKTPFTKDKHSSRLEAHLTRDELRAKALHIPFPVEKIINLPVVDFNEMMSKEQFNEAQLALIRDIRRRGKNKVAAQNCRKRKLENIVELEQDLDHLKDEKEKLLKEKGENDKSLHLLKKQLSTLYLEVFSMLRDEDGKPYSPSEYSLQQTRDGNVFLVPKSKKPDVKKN

Activity change, negative = inhibition, inactive:
CCCCCC(=O)N1CCCC1 -2.92%, O=C(CSc1nc2ccccc2c(=O)n1CCCN1CCOCC1)Nc1ccccc1OC(F)F -1.34%, CC1(C)CC(=O)C2=C(C1)OC(N)=C(C#N)C2c1cc2c(cc1[N+](=O)[O-])OCO2 (configuration not stated) -12%, CCN1CC=C2C(C#N)=C(N)C(C#N)(C#N)C(CCc3ccccc3)C2C1 (configuration not stated) 5.09%, O=C(O)c1cc(N2N=C(C(F)(F)F)/C(=C/C=C/c3ccco3)C2=O)ccc1Cl -25%, O=C(Cc1ccc(S(=O)(=O)N2CCCC2)s1)Nc1nc2c(s1)CCCC2 -0.217%, O=C(Nc1ccccc1C(=O)N1CCCCCC1)c1ccc(F)cc1 -6.9%, COC(=O)c1ccc(OC(=O)CN2C(=O)c3ccccc3C2=O)cc1 -6.97%, O=C(NCCOCc1ccc(Cl)cc1)c1ncn[nH]1 -12.4%, C=CCn1cccc(C(=O)Nc2ccc(OC)c(Cl)c2)c1=O -2.59%, CCOc1cccc(C2C(C(=O)c3ccc(C)o3)=C(O)C(=O)N2c2nccs2)c1 (configuration not stated) -21.9%, N#CCCN(CCC#N)C(=O)C1c2ccccc2Oc2ccccc21 0.566%, O=C1/C(=C/C=C/c2ccco2)SC(=S)N1NS(=O)(=O)c1ccccc1 -4.92%, O=C(CSC1=NNC(c2ccccn2)S1)Nc1cccc(Cl)c1 (configuration not stated) -5.02%, CCCC1C2CN(C(C)C)CC=C2C(C#N)=C(N)C1(C#N)C#N (configuration not stated) 24.3%, COc1ccc(C(=O)c2ccsc2N)cc1 -4.13%, Oc1ccc2c(c1)OCC1(O)Cc3cc(O)c(O)cc3C21 (configuration not stated) -8.58%, COc1ccc(C2OC34CCCCC3C(C#N)(C#N)C2(C#N)C(=N)O4)cc1 (configuration not stated) -9.26%, CN(C)CCN(C)Cc1c2ccccc2c(CN(C)CCN(C)C)c2ccccc12 -18.3%, COc1ccccc1Cn1c(=S)[nH]c2ccccc2c1=O -3.77%, COc1[nH]c(/N=C/c2ccccc2)c(C#N)c1C#N 3.73%, CCOc1ccc(S(=O)(=O)Nc2cccc(C(=O)NCCCn3ccnc3)c2)cc1 15.2%, COc1cc(NC(=O)CSc2nc3cc(C)ccc3cc2C)c(C(=O)O)cc1OC -2.64%, COc1ccccc1CNC(=O)c1ccccc1NS(C)(=O)=O -2.84%, O=C(NNc1ncnc2sccc12)c1ccc(Cl)cc1 6.87%, CCC1OC2(C)OC(=N)C1(C#N)C(C#N)(C#N)C2c1ccccc1 (configuration not stated) -2.42%, Oc1[nH]c2ccccc2c1N=Nc1ccccc1F 396%, CC(C)NC(=O)N(C)C[C@H]1Oc2ccc(NS(=O)(=O)c3cn(C)cn3)cc2C(=O)N([C@H](C)CO)C[C@@H]1C -2.06%, CC(Sc1nc2ccccc2s1)C(=O)Nc1nnc(C(C)C)s1 (configuration not stated) -5.87%, CCCCCSc1nnc2c(n1)OC(C)N(C(C)=O)c1ccccc1-2 (configuration not stated) 0.854%, O=C(NNc1cc(Cl)ccc1Cl)c1cccs1 0.801%, Cc1ccc2oc(=O)c3cnn(CC(=O)NCCC(C)C)c3c2c1 -7.73%, CN(C)CCNC(=O)c1c(NC(=O)c2ccccc2)sc2c1CCCC2 -1.66%, O=C(COC(=O)c1cccnc1Cl)Nc1ccc(N2CCCCC2)cc1 -0.322%, CCCCN1C(=O)/C(=C2/Sc3ccccc3N2C)S/C1=N\c1ncn[nH]1 55.7%, O=C1NC(=O)/C(=C/c2ccccc2Cl)N1 -4.79%, C=CCn1c(O)c(CN2CCOCC2)c(C)c(C#N)c1=O -13.2%
